Assay outcomes: PubChem, The Scripps Research Institute Molecular Screening Center
PAFAH2 inh = inhibitors of human PAFAH2; 340,000 tested, 0.99% active; inhibition, % at 3.39 µM; recombinant PAFAH2, FP-rhodamine activity probe, fluorescence polarization; AID 492956;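 active = inhibition above the mean over all tested compounds plus 3 SD, cut at about 30% in these data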;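 also: inhibitors block probe labeling of enzyme so polarization drops; 0% = enzyme with DMSO and 100% = wells lacking PAFAH2 protein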
pPAFAH inh = pPAFAH (human) enzyme inhibition; Q13093; inhibition, % at 3.39 µM; 330,000 tested, 1.5% active; AID 463082; recombinant pPAFAH, FP-rhodamine probe fluorescence polarization;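 active = inhibition above the mean inhibition across the screen plus 3 SD, cut at about 25% in these data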;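 also: inhibitors block binding of the rhodamine activity-based probe so polarization drops; 0% = enzyme with DMSO and 100% = wells lacking pPAFAH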
Fam108B counter = blocks mouse Fam108B hydrolase in RBBP9 counter-screen; recombinant Fam108B, FP-Rh probe fluorescence polarization; inhibition, % at 9.51 µM; 300,000 tested, 0.33% active;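 active = inhibition above the screen mean inhibition plus 3 SD, computed separately per campaign, cut at about 18% in these data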;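 also: inhibitors lower polarization as less probe binds the enzyme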
PME-1 inh = blocks human protein phosphatase methylesterase 1; Q9Y570; recombinant PME-1, FP-Rh probe fluorescence polarization; inhibition, % at 5.9 µM; 320,000 tested, 0.53% active; AID 2130;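 active = inhibition above the campaign mean of all compounds plus 3 SD, cut at about 26% in these data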;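 also: competitive labeling of PME-1 active site by serine hydrolase directed probe; 0% = PME-1 with DMSO and 100% = wells lacking PME-1 enzyme; inhibitors block probe labeling so polarization falls and inhibition rises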
PAFAH1B2 inh = blocks human PAF acetylhydrolase 1b catalytic subunit 2; inhibition, % at 3.39 µM; AID 492953; P68402; 340,000 tested, 1.2% active; recombinant PAFAH1B2, FP-rhodamine activity probe, fluorescence polarization;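 active = inhibition above the mean of all tested compounds plus 3 SD, cut at about 24% in these data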;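 also: 0% = enzyme with DMSO and 100% = wells lacking PAFAH1B2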
Target sequence (P68402 whole entry, looked up): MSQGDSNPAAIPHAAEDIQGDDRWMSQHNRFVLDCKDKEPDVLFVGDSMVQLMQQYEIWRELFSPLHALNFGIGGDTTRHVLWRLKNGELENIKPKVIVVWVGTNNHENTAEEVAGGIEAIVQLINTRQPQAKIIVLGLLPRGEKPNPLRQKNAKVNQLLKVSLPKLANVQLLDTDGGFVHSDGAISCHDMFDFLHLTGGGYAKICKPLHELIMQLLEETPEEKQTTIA
PAFAH1B3 inh = blocks human PAF acetylhydrolase 1B catalytic subunit 3; Q15102; recombinant PAFAH1B3, FP-rhodamine probe, fluorescence polarization; inhibition, % at 3.39 µM; 340,000 tested, 0.28% active;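 active = inhibition above the screen-wide average of all tested compounds plus 3 SD, cut at about 25% in these data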;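 also: 0% = enzyme with DMSO only and 100% = wells lacking PAFAH1B3 protein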
Target sequence (Q15102 whole entry, looked up): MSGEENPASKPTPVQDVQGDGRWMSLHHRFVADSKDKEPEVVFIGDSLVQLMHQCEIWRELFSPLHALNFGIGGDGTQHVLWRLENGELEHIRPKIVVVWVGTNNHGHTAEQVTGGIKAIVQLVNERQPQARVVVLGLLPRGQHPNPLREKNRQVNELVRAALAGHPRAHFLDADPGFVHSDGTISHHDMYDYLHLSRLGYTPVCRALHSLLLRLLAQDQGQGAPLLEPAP
Starred values were filed as active, the others as inactive; nt = not tested or not shown. The list is not random: actives were taken first. Their share in the collection is about 2.8%.

SMILES | PAFAH2 inh | pPAFAH inh | Fam108B counter | PME-1 inh | PAFAH1B2 inh | PAFAH1B3 inh
CCOC(=O)C1=C(COC(=O)COc2cc(C)ccc2C)NC(=O)NC1C (stereo not drawn) | 1 | 4 | 3 | 1 | 2 | 3
CCn1cc(C(=O)NCCCN2CCC(C)CC2)c(=O)c2cc(S(=O)(=O)N(C)C3CCCCC3)ccc21 | 7 | 2 | -3 | 38* | 0 | 1
CC1(c2nnc(-c3ccc(F)cc3)o2)CC(c2cccnc2)=NO1 (stereo not drawn) | 4 | 1 | -1 | 0 | 5 | 15
O=C(NC1CCCC1)c1ccc2nc[nH]c2c1 | 6 | 8 | 2 | -2 | -3 | 1
O=C(O)CN1C(=O)C2C3CC(C2C1=O)C1C(c2ccc(F)cc2)c2sc(=O)[nH]c2SC31 (stereo not drawn) | -2 | 3 | -2 | -3 | 54* | 9
CCCCCCSc1nc(O)c(C2OC(=O)c3c2ccc(OC)c3OC)c(=O)n1CC (stereo not drawn) | 15 | 31* | -2 | 5 | 24 | 3
Cc1cccc(NC(=O)C2CC3CCC2C3)c1C (stereo not drawn) | -1 | -3 | -3 | -8 | 1 | 5
Cc1cc(OCCN2CCOCC2)ccc1Cl | 17 | 6 | 0 | 1 | 2 | 8
CCOc1ncccc1C(=O)OCC(=O)Nc1c(C)cccc1C | 18 | 13 | 3 | 2 | 2 | 0
O=C(C[C@@H]1C/C=C\C[C@@H](Cc2ccc(F)cc2)C(=O)OC[C@H]2CCCN2C1=O)N[C@H](CO)Cc1ccccc1 | 1 | -1 | nt | nt | 31* | 7
CC(=O)N1c2ccccc2Oc2cc3ccccc3cc21 | 9 | 20 | 4 | 4 | -4 | -1
Cc1ccc(/C=C2/SC(=S)N(CCC(=O)N3CCOCC3)C2=O)cc1 | 0 | 1 | 2 | -3 | 1 | 1
O=C(Cc1ccc(F)cc1)c1ccc(O)cc1O | 6 | 6 | 0 | 0 | 25* | 2
COc1ccc(-c2coc3c(C)c4oc(=O)c(CCC(=O)O)c(C)c4cc23)cc1 | 7 | 25* | -10 | -18 | 4 | 5
CCOc1ccccc1N1C(=O)CN(Cc2ccc(OC)c(OC)c2)C1=S | -3 | 0 | -4 | -6 | 6 | 9
COc1ccc(OC)c(Nc2nc(-c3sc(NC(=O)CC(C)C)nc3C)cs2)c1 | 3 | 30* | 10 | 14 | 8 | 10
CN1CCC(=O)N([C@H](CSc2ccc(Br)cc2)Cc2ccccc2)CC1 | 1 | 8 | 3 | 2 | 10 | 4
O=C1N[C@@H](Cc2c[nH]c3ccccc23)COC(=O)[C@@H](Cc2ccc(F)cc2)CC/C=C/C[C@@H]1CC(=O)N(CCO)Cc1ccccc1 | -1 | 13 | nt | nt | 34* | 1
O=C(OCc1cn(-c2ccc(Cl)c(Cl)c2)nn1)c1ccccc1 | 78* | 3 | 1 | -5 | 1 | 3
Cc1nnc(SCC(=O)Nc2cc(C(N)=O)cc(C(N)=O)c2)n1-c1ccccc1 | 2 | 3 | 1 | -1 | 28* | -2
CC(=O)N1CCC(C(=O)Nc2ccc(S(=O)(=O)N3CCCC(C)C3)cc2)CC1 (stereo not drawn) | -3 | nt | nt | nt | 4 | 7
CSc1nc(NCc2ccco2)c2sc3nc(C(C)C)c4c(c3c2n1)CC(C)(C)OC4 | -3 | 2 | -5 | -15 | 3 | 5
CC(C)(C)NC(=O)COc1coc(CN2CCN(C(=O)c3ccco3)CC2)cc1=O | 8 | 3 | 0 | 4 | 2 | 0
CC(C)OC(=O)NC(c1ccccc1)C(Cl)(Cl)Cl (stereo not drawn) | 13 | 3 | 6 | 0 | 24* | 2
Cc1ccc(CCNS(=O)(=O)c2ccc3c(c2)N(C)CCO3)cc1 | 1 | 10 | 0 | 1 | 30* | 3
O=C(Nc1ccccc1)Nc1sccc1-c1nc2ccccc2s1 | nt | -2 | 12 | -14 | nt | nt
Clc1ccc2c(c1)c1cc(Cl)ccc1n2CN1CCOCC1 | -5 | 27* | -6 | 0 | -1 | 6
CCCCC(=O)NC(c1ccco1)c1cc(Cl)c2cccnc2c1O (stereo not drawn) | 7 | 29* | 3 | -5 | 4 | 8
O=c1[nH]c(C2CCCN(S(=O)(=O)c3cccc(Cl)c3)C2)nc2c1nnn2Cc1ccc2c(c1)OCCO2 (stereo not drawn) | 5 | 8 | -12 | 10 | 3 | 13
CC1Sc2ccc(S(=O)(=O)CCC(=O)N3CCc4ccccc43)cc2NC1=O (stereo not drawn) | -3 | 8 | 1 | 9 | 2 | 5
